Screening data: PubChem BioAssay, several laboratories
NOD2-RIPK2 inh – NOD2-RIPK2 protein interaction inhibition. O43353. CHO BLA complementation NOD2-RIPK2, CCF4 ratio. inhibition, % at 4.98 µM. actives 0.38% (n = 360,000). AID 624267; in the data active = inhibition above about 21%
TLR4 MyD88 comp – inhibitors of human TLR4-MyD88 binding. O00206+Q99836. HeLa CL3-4 TLR4/MyD88 BLA complementation, FRET ratio. inhibition, % at 8.4 µM. actives 0.18% (n = 200,000). AID 861; in the data active = inhibition above about 25%
ABHD5-PLIN5 inh – inhibitors of human ABHD5-perilipin-5 interaction. AID 602281. inhibition, % at 4 µM. Split G. princeps luciferase complementation, luminescence, 4 h. actives 0.78% (n = 360,000). Q00G26+Q8WTS1;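 active = inhibition above the mean inhibition across every tested compound plus 3 SD, cut at about 22% in these data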
TLR9-MyD88 inh – blocks human TLR9 binding to MyD88 | inhibition, % at 4.98 µM | CHO BLA complementation TLR9-MyD88, CCF4 FRET ratio | actives 0.21% (n = 340,000) | Q9NR96+Q99836 | AID 504734;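 active = inhibition above the mean over all tested compounds plus 3 SD, cut at about 21% in these data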
Granule exo inh – lytic granule exocytosis inhibition. TALL-104 LAMP-1 surface exposure, flow cytometry; cells stimulated with thapsigargin and PMA. inhibition, % at 10 µM. actives 0.66% (n = 360,000). AID 651702;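 active = inhibition above about 55%, limit read from the data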
B2AR ag – activates human beta-2 adrenergic receptor causing internalization | Am2.2-beta2AR cells, FAP receptor internalization, flow cytometry | response, % (concentration not given with the values) | actives 0.43% (n = 340,000);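 active = response above a set limit, near 3 SD of response in nonfluorescent compounds, cut at about 42% in these data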
Target sequence (P07550 whole entry, looked up): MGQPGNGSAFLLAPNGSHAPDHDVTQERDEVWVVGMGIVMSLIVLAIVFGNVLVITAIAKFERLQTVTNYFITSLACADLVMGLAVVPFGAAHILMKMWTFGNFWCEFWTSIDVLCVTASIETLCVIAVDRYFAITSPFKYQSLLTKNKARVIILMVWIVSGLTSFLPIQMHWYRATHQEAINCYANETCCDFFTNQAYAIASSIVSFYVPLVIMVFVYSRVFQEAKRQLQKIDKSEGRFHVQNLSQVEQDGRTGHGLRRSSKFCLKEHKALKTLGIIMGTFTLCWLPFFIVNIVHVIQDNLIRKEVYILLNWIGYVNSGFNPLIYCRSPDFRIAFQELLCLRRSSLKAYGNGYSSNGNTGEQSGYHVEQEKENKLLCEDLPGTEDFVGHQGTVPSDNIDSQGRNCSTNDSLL
ABHD5-PLIN5 conf – confirmation of human ABHD5-PLIN5 interaction inhibitors. shares compounds with ABHD5-PLIN5 inh. biochemical ABHD5-PLIN5 interaction, luminescence. inhibition, % at 4 µM. actives 67% (n = 2,200). AID 651612; in the data active = inhibition above about 23%
HNF4 split-luc – HNF4 split-luciferase signal hit, counter-screen; shares compounds with ABHD5-PLIN5 inh; HNF4 dimerization, luminescence, biochemical; inhibition, % at 4 µM; actives 77% (n = 2,200); AID 651674;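 active = mean inhibition across replicate wells exceeding the computed hit threshold, cut at about 13% in these data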;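 also: light from luciferase halves that rejoin when HNF4 fusion proteins dimerize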
Each line names hits and unclear results; the compound was inactive in the other large screens (follow-up assays come after a bar, where shown). Hits are enriched below; roughly 2% of the tested compounds scored in any of these assays.

O=C1CC(c2ccccc2)CC(=O)C1CS(=O)(=O)c1ccccc1 (configuration not stated)	ABHD5-PLIN5 inh 34.0 | ABHD5-PLIN5 conf 48.5 | HNF4 split-luc 104.7
COC/C=C/C1=CC2=CC(=O)C(C)(OC(=O)C3CCCC3)C(=O)C2=CO1 (configuration not stated)	ABHD5-PLIN5 inh 36 (no result: TLR4 MyD88 comp) | ABHD5-PLIN5 conf 67 | HNF4 split-luc 39
CCCCNC(=O)C1(C)CCN1C(=O)c1ccc2c(c1)C(C)(C)CCC2(C)C (configuration not stated)	none (no result: TLR4 MyD88 comp, TLR9-MyD88 inh, B2AR ag)
CN(C)CCOc1ccc(-c2c(-c3ccccc3)sc3ccccc23)cc1	ABHD5-PLIN5 inh 29 (no result: TLR4 MyD88 comp) | ABHD5-PLIN5 conf inactive | HNF4 split-luc inactive
COc1cccc(-c2cnc(C(O)c3c(C)cc(C)cc3C)[nH]2)c1 (configuration not stated)	none (no result: TLR4 MyD88 comp, TLR9-MyD88 inh, B2AR ag)
Cc1ccc(NCc2nc3ccccc3n2CCOc2ccccc2)cc1	ABHD5-PLIN5 inh 25.5 | ABHD5-PLIN5 conf inactive | HNF4 split-luc inactive
COc1ccc(Br)cc1CNC(=O)C1CCN(S(=O)(=O)N2CCCCC2)CC1	none
O=C(NCc1ccccc1)C(c1cccc2ccccc12)n1c(=O)c(-c2ccco2)nc2ccccc21 (configuration not stated)	ABHD5-PLIN5 inh 58.5 (no result: TLR4 MyD88 comp, TLR9-MyD88 inh, B2AR ag) | ABHD5-PLIN5 conf 96.9 | HNF4 split-luc 33.6
CC(C)SC1=NC(C)(C)C=C(/C=C/c2ccc(Cl)cc2Cl)N1	ABHD5-PLIN5 inh 39 | ABHD5-PLIN5 conf 25 | HNF4 split-luc 31
Cc1ccc(C)c(C(O)c2ncc(-c3ccccc3Cl)[nH]2)c1 (configuration not stated)	none (no result: TLR4 MyD88 comp, TLR9-MyD88 inh, B2AR ag)
CN(C)CCOC1(Cc2ccc(F)cc2)CCC(C(C)(C)C)CC1 (configuration not stated)	ABHD5-PLIN5 inh 25 (no result: TLR4 MyD88 comp) | ABHD5-PLIN5 conf 33 | HNF4 split-luc inactive
CCc1nc2c(OCCOc3ccc(F)cc3)cccn2c1N(C)C(=O)c1ccco1	none (no result: TLR4 MyD88 comp, TLR9-MyD88 inh, B2AR ag)
COc1ccc(-n2sc3c(c2=S)-c2cc(OC)ccc2NC3(C)C)cc1	none
COc1ccc(C(=O)Cn2nc(CNc3ccc(Br)cc3)[n+]3c2CCCCC3)cc1	ABHD5-PLIN5 inh 37 | ABHD5-PLIN5 conf 23 | HNF4 split-luc 14
Cc1ccc(S(=O)(=O)NC(=O)C2(C)CCN2C(=O)Cc2cccs2)nc1 (configuration not stated)	none (no result: TLR4 MyD88 comp, TLR9-MyD88 inh, B2AR ag)
CCOc1cccc2cc(-c3nnc(NCc4ccco4)s3)c(=O)oc12	ABHD5-PLIN5 inh 48 | ABHD5-PLIN5 conf 29 | HNF4 split-luc 35
CC(C)(C)c1ccc(/C=C/C(=O)c2ccc(NC3=NCCCS3)cc2)cc1	ABHD5-PLIN5 inh 50.4 | ABHD5-PLIN5 conf 57.4 | HNF4 split-luc 38.3
CCc1nc2c(OCc3ccc(F)c(F)c3)cccn2c1N(C)C(=O)C1CC1	none (no result: TLR4 MyD88 comp, TLR9-MyD88 inh, B2AR ag)
CC(C)NC(=O)c1cc(-c2ccco2)nn1-c1ccc(Cl)cc1	ABHD5-PLIN5 inh 36 | ABHD5-PLIN5 conf 42 | HNF4 split-luc 59
O=C1OC(/C(=C\Nc2cc(Cl)ccc2O)[N+](=O)[O-])c2ccccc21 (configuration not stated)	ABHD5-PLIN5 inh 62 | ABHD5-PLIN5 conf inactive | HNF4 split-luc 50
CCN(CC)Cc1c(O)ccc2c1O/C(=C\C=C\c1ccccc1)C2=O	ABHD5-PLIN5 inh 41.9 (no result: TLR4 MyD88 comp) | ABHD5-PLIN5 conf inactive | HNF4 split-luc 20.5
Nc1sc(-c2ccccc2)cc1C(=O)NCCc1c[nH]c2ccccc12	none (no result: TLR4 MyD88 comp, TLR9-MyD88 inh, B2AR ag)
CCCCCNC(=O)C(c1ccc(C(F)(F)F)cc1)n1c(=O)c(-c2ccco2)nc2ccccc21 (configuration not stated)	ABHD5-PLIN5 inh 83.0 (no result: TLR4 MyD88 comp, TLR9-MyD88 inh, B2AR ag) | ABHD5-PLIN5 conf 46.6 | HNF4 split-luc inactive
CCOc1cc(/C=N/NC(=O)c2ccc(O)cc2)ccc1Oc1nc(Cl)ncc1F	none
CCCCNC(=O)c1nc(C2CCN(S(=O)(=O)c3ccccc3C(F)(F)F)CC2)oc1-c1cccc(C(F)(F)F)c1	none (no result: TLR4 MyD88 comp, TLR9-MyD88 inh, B2AR ag)
COc1ccccc1[C@@]1(C)ON(c2ccccc2C(F)(F)F)C1=O	none (no result: TLR4 MyD88 comp)
O=C(NCc1ccco1)c1cnn2c(C(F)(F)F)cc(-c3cccs3)nc12	ABHD5-PLIN5 inh 24 | ABHD5-PLIN5 conf 25 | HNF4 split-luc 47
Cc1cc(C)nc(/N=C(\N)Nc2ccc(OCc3ccccc3)cc2)n1	none
COC(=O)[C@@]12C[C@@H](CC(=O)NCC34CC5CC(CC(C5)C3)C4)C(=O)N(CCc3ccc(OC)c(OC)c3)C1=CCC(C)(C)C2	none (no result: TLR4 MyD88 comp, TLR9-MyD88 inh, B2AR ag)
CCOc1cccc2sc(N(CCCN(C)C)C(=O)c3ccc(S(=O)(=O)N(C)c4ccccc4)cc3)nc12	ABHD5-PLIN5 inh 27 | ABHD5-PLIN5 conf inactive | HNF4 split-luc inactive
Cc1ccc(-n2c(=O)cc(N3CCN(C(=O)c4ccco4)CC3)[nH]c2=O)cc1	ABHD5-PLIN5 inh 37 | ABHD5-PLIN5 conf inactive | HNF4 split-luc inactive
COc1ccccc1OCc1nnc(SCC(=O)NCc2ccco2)n1Cc1ccco1	ABHD5-PLIN5 inh 31 | ABHD5-PLIN5 conf 48 | HNF4 split-luc 34
CCOc1ccc(CCN2C(=S)N([C@@H](Cc3ccc(O)cc3)CN3CCC[C@@H]3CN3C(=S)NC[C@@H]3CC(C)C)C[C@@H]2CC(C)C)cc1	ABHD5-PLIN5 inh 28 (no result: TLR4 MyD88 comp, TLR9-MyD88 inh, B2AR ag) | ABHD5-PLIN5 conf inactive | HNF4 split-luc inactive
CCC1(c2ccccc2)SC(=O)NC1=O (configuration not stated)	none (no result: TLR4 MyD88 comp)
CCN1CCN(C(C(=O)NC2CCCCC2)c2cc3ccccc3o2)CC1 (configuration not stated)	none (no result: TLR4 MyD88 comp, TLR9-MyD88 inh, B2AR ag)
COc1cccc(CSC(C(=O)O)c2ccccc2)c1 (configuration not stated)	none (no result: TLR4 MyD88 comp, B2AR ag)
Nc1ccc(-c2cc3ccccc3oc2=O)cc1	none (no result: TLR4 MyD88 comp)
Cc1noc(C(=O)NCc2ccccc2)c1Cl	none
CC1=NN(C(=O)c2ccc(Cn3cc(Br)c([N+](=O)[O-])n3)o2)C(O)(C(F)(F)F)C1 (configuration not stated)	none
CCOC(=O)C1=C(c2ccccc2)N=c2sc(=Cc3cc(OC)c(OC)c(OC)c3)c(=O)n2C1c1cccs1 (configuration not stated)	none (no result: TLR4 MyD88 comp, TLR9-MyD88 inh, B2AR ag)
COc1cccc(NC(=O)COc2coc(CN3CCN(c4ccccc4)CC3)cc2=O)c1	ABHD5-PLIN5 inh 24.8 (no result: TLR4 MyD88 comp) | ABHD5-PLIN5 conf inactive | HNF4 split-luc inactive
CCN(CC)C(=O)CN1C(=O)C(=O)c2ccccc21	none
NCCCCCc1cn(CC(=O)NCCCCCCCCCCC(=O)N2CCNCC2)nn1	ABHD5-PLIN5 inh 93 (no result: TLR4 MyD88 comp) | ABHD5-PLIN5 conf inactive | HNF4 split-luc inactive
O=C(CCN1CCCCC1)c1ccc2c(c1)OCCO2	none
CC1=NOC(=O)/C1=C\c1ccc(-c2cc(Cl)ccc2Cl)o1	ABHD5-PLIN5 inh 39, Granule exo inh 74, B2AR ag 80 | ABHD5-PLIN5 conf 85 | HNF4 split-luc 86
